Pf growth 48h: inhibits P. falciparum growth in the first generation, 48 h | P. falciparum luciferase growth in erythrocytes, 48 h | Potency, µM (top dose mostly 28.7 µM), inactives show at the highest dose activity change, negative = inhibition, most hits filed as inhibitors | hit rate 5.9% among 310,000 | AID 504832; also: potency is read from the fitted curve at half-maximal effect; % is scaled to controls: 0 for no effect and ±100 for the full control effect
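Growth was read as firefly luciferase luminescence after a 48 h, 37 C, 5% CO2 exposure of compounds to reporter-bearing P. falciparum cultures (0.1% parasitemia, 2% hematocrit final) in Albumax-supplemented RPMI 1640.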
CHX counter: affects cycloheximide protein synthesis inhibition readout, counter-screen | cell reporter, cycloheximide protein synthesis inhibition counterscreen | max response, % | hit rate 12% among 300,000 | AID 2314; in the data active = max response mostly above about 13%, no sharp cut-off; inactive = mostly below about 14%; also: read at 38.3 µM for the half of the compounds with a filed dose; 0% is about no effect
Shiga inhibitor: Shiga toxin inhibition; Vero cells, Shiga toxin protein synthesis inhibition reporter; inhibition, % at 38.7 µM; hit rate 9.2% among 290,000; AID 2315; in the data active = inhibition mostly above about 28%, no sharp cut-off; inactive = mostly below about 43%; also: 0% is about no effect
Pf growth 96h: P. falciparum growth inhibition at 96 hours; P. falciparum luciferase reporter growth, 96 h; Potency, µM (highest dose often 28.7 µM), without a hit: at the highest dose activity change, negative = inhibition, usual class: inhibitors; hit rate 6.9% among 320,000; AID 504834; also: potency is read from the fitted curve at half-maximal effect; % is scaled to controls: 0 for no effect and ±100 for the full control effect
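Luminescence readout: decreased luciferase signal marks inhibited growth of reporter-expressing P. falciparum in infected red cells (2% hematocrit, 0.05% parasitemia final), exposed to compound two generations (96 h, 37 C, 5% CO2).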
Numbers without * were called inactive; ? = inconclusive; . = no result given; [ ] = dose if it differs, or a comment. Most compounds without a hit are left out; they make up all but 21% or so of the library. Unless noted, calls follow the shape of the dose curve; as a rule, active = well fitted inhibition curve with a large enough effect; inconclusive = small, poorly fitted or top-dose-only effect, or another doubt; inactive = no such curve, though single readings can be large or run the other way.

SMILES	Pf growth 48h	CHX counter	Shiga inhibitor	Pf growth 96h
CN1c2ccc(Cl)cc2C(=O)NC1C1CC=CCC1 (stereo not given)	-25%	6	-3	12µM*
O=C(Nc1ccc(Br)cc1Cl)c1cnccn1	29%	19*	30	.
COC(=O)c1ccc2nc(Nc3nc4ccc(F)cc4s3)sc2c1	41%	28*	-34	28%
Cc1cc(C)c(C#N)c(SCC(=O)N2CCCCC2)n1	3%	-2	-2	.
CCn1c(S(=O)(=O)O)nc2ccccc21	42%	0	17	0%
CCN(CC)CCCNC(=S)N1CCN(c2nc3ccccc3n2CC)CC1	?	1	3	-24%
O=C(COc1ccc(Br)cc1CO)Nc1ccc(S(=O)(=O)N2CCCC2)cc1	9.3µM*	.	.	?
O=C(CC(c1ccccc1)C1CCCCC1=O)c1ccco1 (stereo not given)	33%	38*	63*	-28%
COCCNc1c(-c2ccc(OC)cc2)nc2ccc(Cl)cn12	20%	29	62*	-5%
CCN1CCN(c2ccc(NC(=O)c3cc(OC)c(OC)c(OC)c3)cc2)CC1	6%	-1	-9	-66%
COc1ccccc1-c1cn[nH]c1-c1ccc(OCc2ccccc2)cc1O	6.6µM*	-3	-9	3.7µM*
COc1ccc(Cc2nc3ccc(C(=O)NCc4ncc(C)[nH]4)cc3o2)cc1OC	-19%	11	24	5%
O=C(Nc1nc(-c2ccccc2)cs1)NC1CCCCC1	5%	34*	48*	8%
O=S(=O)(c1ccc(F)cc1)N1CCN(CC(O)COCC2CCCO2)CC1 (stereo not given)	3%	.	.	38%
OC[C@H]1O[C@H](OC[C@H]2O[C@H](OC[C@H]3O[C@H](O[C@]4(CO)O[C@H](CO)[C@@H](O)[C@@H]4O)[C@H](O)[C@@H](O)[C@@H]3O)[C@H](O)[C@@H](O)[C@H]2O)[C@H](O)[C@@H](O)[C@H]1O	0%	.	.	8%
COc1ccc(C(=O)Nc2cnc(NC(=O)c3cccs3)cc2C)cc1	-13%	46*	60	?
COCCC(=O)N1CCC(Oc2ccc(C(=O)NC(C)CCn3cccn3)cc2)CC1 (stereo not given)	-4%	-2	-9	61%
Cc1ccc(-c2cc(C(F)F)nc(NCc3cccs3)n2)cc1	11%	0	9	2.6µM*
O=C(CN(Cc1ccccc1F)C(=O)c1csnn1)NCc1ccc2c(c1)OCO2	0%	4	16	3%
CCCNC(=O)C(Cc1ccc(Br)cc1)NC(=O)c1ccc(C#N)cc1 (stereo not given)	-27%	.	.	29%
NC1=CC(=O)c2cccc3cccc1c23	2.9µM*	-4	-2	0%
Cc1cc(NC(=O)CN(C)S(=O)(=O)c2cccc(Cl)c2)no1	-11%	4	14	52%[5.75 µM]
CC(=O)Nc1ccc(-c2nnn(CC(=O)c3ccc(F)cc3)n2)cc1Cl	?	-2	-2	13µM*
Cc1ccccc1-c1noc(-c2ccc(O)cc2)n1	13%	52*	65*	5%
Cc1cc(C)n(-c2nc(SCC(=O)NCC3CCCO3)c3c4c(sc3n2)CCCC4)n1 (stereo not given)	12µM*	-6	-16	4.1µM*
SMILES	Pf growth 48h	CHX counter	Shiga inhibitor	Pf growth 96h
CCc1noc(C)c1C(=O)N1CCCC(N2CCN(c3cccc(Cl)c3)CC2)C1 (stereo not given)	?	-4	-3	?
Cc1ccc(C)c(CSc2nc3ccncc3n2CC(=O)Nc2ccc(C)c(C)c2)c1	?	9	-11	-15%
N#CC1(NC(=O)CSc2nnc(Nc3ccccc3F)s2)CCCC1	?	.	.	12µM*
Oc1cc(NCc2ccccc2)cc2cccnc12	1.9µM*	.	.	2.6µM*
CCc1ncnc2cc(OC)c(OC)cc12	3%	.	.	?
CC(C)OC(=O)c1cccc(-c2ccc(C=O)o2)c1	33%	77*	80*	-1%
COc1ccc2oc(C(=O)c3ccccc3)c(N)c2c1	130%	65*	135*	63%
O=C(OCc1cccnc1)C1=Cc2ccccc2OC1	7%	23	40*	11%
Cc1c(OCC(=O)NCc2cccnc2)ccc2c3c(c(=O)oc12)CCC3	-6%	5	-8	-7%
CCOC(=O)C1=C(C)NC(=O)NC1c1ccc(N2CCC(c3ccccc3)=N2)cc1 (stereo not given)	?	11*	26*	-55%
CN(C)C(=O)NC1CCCCCCC1	.	1	-6	.
COc1ccc(N(C(=O)Cn2nnc(-c3ccc(C)o3)n2)C(C(=O)NC2CCCC2)c2ccncc2)cc1 (stereo not given)	?	-9	29	2%
Cc1cc(Cl)ccc1NC(=S)Nc1ccccn1	108%	33*	23*	32%
O=C1NC(=S)N/C1=C/c1cccnc1	1%	-6	-5	?
CC(C)NC(=O)c1cccc2c1-c1ccccc1C2=O	.	-4	-3	29%
COc1cc(C=O)ccc1OCCSc1ccc(C)cc1	99%	39*	46*	68%
O=C(NCCC1=CCCCC1)C1CCN(S(=O)(=O)c2ccccc2C(F)(F)F)CC1	10µM*	.	.	?
Cc1ccc(/C=N/Nc2ccc(F)cc2)s1	?	23*	68*	?
CCN(CCn1cccn1)Cc1nc(-c2ccc(OC)cc2)no1	6%	4	14	?
CC(=O)Nc1ccc(S(=O)(=O)NCc2cn3ccsc3n2)cc1	12%	-3	-5	114%
O=C(CN1c2cccc3cccc(c23)S1(=O)=O)Nc1ccc(S(=O)(=O)N2CCOCC2)cc1	?	-1	17	13µM*
CCCCn1c(N)c(N(Cc2ccccc2OC)C(=O)C(C)Oc2ccc(Cl)cc2)c(=O)[nH]c1=O (stereo not given)	?	0	13	?
Clc1ccc(-c2noc(CN3CCCC3)n2)cc1	152%	37*	65*	?
CC(=O)N(c1ccc(Cl)cc1)c1c[nH]c2ccccc12	12µM*	-4	-15	6.6µM*
CC(=O)c1c(C)[nH]c(C(=O)Nc2cccc(S(=O)(=O)N3CCCCC3)c2)c1C	9.3µM*	.	.	9.3µM*
